In paper PMC4336329 (PLoS ONE, 2015):
The whole screen tested about 310,000 compounds, of which about 14,000 (4.5%) showed an effect of 50% or more. The effect is printed as a negative number. The sample holds strong results, similar compounds and a random draw of the others, so the mix is not that of the screen.
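Note: peak tail current of the secondary pulse compared with the same well before compound.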

These molecules were tested against human ether-à-go-go-related gene (hERG) potassium channel (human, UniProt Q12809) (assay: primary screen, population patch clamp on CHO cells stably expressing hERG; higher = less effect of the substance).
Sequence of human ether-à-go-go-related gene (hERG) potassium channel (Q12809 whole entry, looked up): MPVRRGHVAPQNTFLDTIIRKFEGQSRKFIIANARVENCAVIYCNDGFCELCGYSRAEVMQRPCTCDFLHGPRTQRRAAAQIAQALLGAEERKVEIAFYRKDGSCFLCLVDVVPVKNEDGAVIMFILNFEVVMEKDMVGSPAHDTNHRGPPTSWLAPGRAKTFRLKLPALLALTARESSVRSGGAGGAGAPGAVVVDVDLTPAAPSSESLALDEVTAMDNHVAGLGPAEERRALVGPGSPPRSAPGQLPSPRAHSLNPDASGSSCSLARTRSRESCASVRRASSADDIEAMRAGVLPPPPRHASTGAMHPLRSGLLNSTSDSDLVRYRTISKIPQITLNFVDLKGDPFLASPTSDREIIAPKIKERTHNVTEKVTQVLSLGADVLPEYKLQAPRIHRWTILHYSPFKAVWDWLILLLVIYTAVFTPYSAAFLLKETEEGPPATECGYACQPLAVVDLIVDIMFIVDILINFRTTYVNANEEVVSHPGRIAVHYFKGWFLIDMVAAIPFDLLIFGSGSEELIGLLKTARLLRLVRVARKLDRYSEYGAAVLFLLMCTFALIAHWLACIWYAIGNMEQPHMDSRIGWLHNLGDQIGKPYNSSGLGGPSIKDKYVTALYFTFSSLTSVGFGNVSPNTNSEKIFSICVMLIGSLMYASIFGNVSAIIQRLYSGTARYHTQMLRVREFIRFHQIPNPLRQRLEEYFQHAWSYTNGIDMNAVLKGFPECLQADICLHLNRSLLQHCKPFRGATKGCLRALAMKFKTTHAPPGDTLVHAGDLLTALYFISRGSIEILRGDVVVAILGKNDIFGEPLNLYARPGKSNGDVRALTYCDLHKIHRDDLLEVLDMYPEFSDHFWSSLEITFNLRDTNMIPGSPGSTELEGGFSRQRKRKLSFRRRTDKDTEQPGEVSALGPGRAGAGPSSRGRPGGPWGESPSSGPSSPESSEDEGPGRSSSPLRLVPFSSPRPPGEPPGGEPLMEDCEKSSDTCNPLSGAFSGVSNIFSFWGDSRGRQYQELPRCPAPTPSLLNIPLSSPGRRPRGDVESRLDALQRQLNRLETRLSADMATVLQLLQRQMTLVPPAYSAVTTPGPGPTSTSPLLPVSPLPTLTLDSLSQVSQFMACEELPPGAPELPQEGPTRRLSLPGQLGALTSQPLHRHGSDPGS
In the case of Cc1ccc(S(=O)(=O)N2CCN(CC(=O)N3CCOCC3)CC2)cc1, the “hERG current change (%, negative = inhibition) at 10uM” value is reported as 16.8%. With COC(=O)C1(C)NC(c2ccc(Cl)cc2)C2C(=O)N(c3ccccc3)C(=O)C21 (stereo not drawn) the “hERG current change (%, negative = inhibition) at 10uM” value was -3.27%. O=C(Nc1ccccc1N1CCCC1)c1ccc2ccccc2c1 was tested, and the “hERG current change (%, negative = inhibition) at 10uM” value was 8.73%. In the case of O=C1CN(C(=O)CSc2nnc(Nc3ccccc3)s2)c2ccccc2N1, the “hERG current change (%, negative = inhibition) at 10uM” value is reported as 0.255%. With Cc1ccc(C(=O)N2CCCCC2)cc1S(=O)(=O)N1CCOCC1 the “hERG current change (%, negative = inhibition) at 10uM” value was 22%. With CCOC(=O)c1cc2c(=O)n3ccccc3nc2n(C(C)C)c1=NC(=O)c1c(-c2ccccc2Cl)noc1C the “hERG current change (%, negative = inhibition) at 10uM” value was 24.3%. N#Cc1ccc2ccn(CC(=O)NCc3ccccc3)c2c1 was tested, and the “hERG current change (%, negative = inhibition) at 10uM” value was -1.22%. In the case of CCC(=O)c1ccc(OCC(=O)N(Cc2nnc(-c3ccccc3Cl)o2)C2CC2)cc1, the “hERG current change (%, negative = inhibition) at 10uM” value is reported as -67.2%. For CN(C)CCn1c2c(c(SCC(=O)Nc3cccc4ccccc34)nc1=O)CCC2, the “hERG current change (%, negative = inhibition) at 10uM” value was -13.6%. For COc1ccc(CCNC2CCCCC2)cc1.O=C(O)C(=O)O, the “hERG current change (%, negative = inhibition) at 10uM” value was -15.9%. In the case of CC(C)(C)S(=O)(=O)c1ccc(S(=O)(=O)C(C)(C)C)s1, the “hERG current change (%, negative = inhibition) at 10uM” value is reported as 22.8%. For O=c1cc(CN2CCN(S(=O)(=O)c3ccc4ccccc4c3)CC2)nc2sccn12, the “hERG current change (%, negative = inhibition) at 10uM” value was -25.2%. CCn1c(CNC(=O)c2ccco2)nnc1SCC(=O)Nc1cc(C)c(C)cc1Br was tested, and the “hERG current change (%, negative = inhibition) at 10uM” value was -16.6%. For CN(Cc1ccccc1)C(=O)COC(=O)c1ccc(S(=O)(=O)N(C)C)cc1, the “hERG current change (%, negative = inhibition) at 10uM” value was -2.9%. With CCOc1ccc2[nH]c3c(NCCCOC)ncnc3c2c1 the “hERG current change (%, negative = inhibition) at 10uM” value was -10%. CC(=O)c1c(C)[nH]c(C(=O)OCc2nc3ccsc3c(=O)[nH]2)c1C was tested, and the “hERG current change (%, negative = inhibition) at 10uM” value was -13.6%. O=C(NCCNC(=O)c1ccc(-c2ccc(Cl)c(Cl)c2)o1)c1cnccn1 was tested, and the “hERG current change (%, negative = inhibition) at 10uM” value was -71.6%. In the case of Cc1ccc(OCC(=O)NCc2ccccn2)cc1, the “hERG current change (%, negative = inhibition) at 10uM” value is reported as 12.4%. With CCn1c(CCNC(=O)c2ccc(F)cc2)nc2ccccc21 the “hERG current change (%, negative = inhibition) at 10uM” value was -33.9%. In the case of COc1ccc(N=C2NC(=O)CS2)c([N+](=O)[O-])c1, the “hERG current change (%, negative = inhibition) at 10uM” value is reported as 11.4%. With CCn1c(SCC(=O)Nc2ccccc2F)nnc1-c1cnccn1 the “hERG current change (%, negative = inhibition) at 10uM” value was -34.9%. For COc1cccc(CNCc2ccccn2)c1OC, the “hERG current change (%, negative = inhibition) at 10uM” value was 5.32%. CCC(=O)NC(=S)NNC(=O)COc1ccc(Br)cc1 was tested, and the “hERG current change (%, negative = inhibition) at 10uM” value was 14.4%. For COc1ccc(NS(=O)(=O)c2cccc(C(=O)NNC(=O)NCCCl)c2)cc1, the “hERG current change (%, negative = inhibition) at 10uM” value was 20.3%. For Cn1c(CCN2CCCCC2)nc2cc(NC(=O)Nc3ccccc3)ccc21, the “hERG current change (%, negative = inhibition) at 10uM” value was -28%. CC[C@@H](C)[C@H](NC(=O)Cc1c(C)c2cc3c(C)coc3c(C)c2oc1=O)C(=O)O was tested, and the “hERG current change (%, negative = inhibition) at 10uM” value was 6.21%. With NC(=O)NCCN1CCN(c2ncc(C(F)(F)F)cc2Cl)CC1 the “hERG current change (%, negative = inhibition) at 10uM” value was -33.7%. CN(C)CCC(O)c1ccccc1 (stereo not drawn) was tested, and the “hERG current change (%, negative = inhibition) at 10uM” value was 9.45%. With COc1cccc(NC(=O)CN(C)C(=O)/C=C/c2cc(OC)ccc2OC)c1 the “hERG current change (%, negative = inhibition) at 10uM” value was -67.8%. COc1ccc(-c2nc(N)n[nH]2)cc1OC was tested, and the “hERG current change (%, negative = inhibition) at 10uM” value was 18.9%. For CN(C)CCNS(=O)(=O)c1ccc(N2CCN(c3ccc(F)cc3)CC2)c([N+](=O)[O-])c1, the “hERG current change (%, negative = inhibition) at 10uM” value was -62.4%. For CC(C)(C)c1cc(NC(=O)Nc2ccccc2OC(F)(F)F)no1, the “hERG current change (%, negative = inhibition) at 10uM” value was 26.4%. With COc1ccc(CN(C)CCc2ccccn2)c(OC)c1OC.O=C(O)C(=O)O the “hERG current change (%, negative = inhibition) at 10uM” value was -38.9%. In the case of COc1ccc(CNCCC(c2ccc(OC)cc2)c2ccccc2OC)cc1 (stereo not drawn), the “hERG current change (%, negative = inhibition) at 10uM” value is reported as -74.2%. For COCc1c(C(=O)N2CCN(Cc3ccc(C#N)cc3)CC2)oc2ccccc12, the “hERG current change (%, negative = inhibition) at 10uM” value was -70.2%. With O=C(NCc1ccc(Cl)cc1)NCC(F)(F)F the “hERG current change (%, negative = inhibition) at 10uM” value was 7%. In the case of Cl.FC(F)(F)c1cccc(N2CCNCC2)c1, the “hERG current change (%, negative = inhibition) at 10uM” value is reported as -13.3%. With CC1(C)Cc2c(cnn2-c2cccc(F)c2)C(NC(=O)c2cc[n+]([O-])cc2)C1 (stereo not drawn) the “hERG current change (%, negative = inhibition) at 10uM” value was -37.3%. For CC1CCCN(CCOCCOc2ccc(Cl)cc2Br)C1.O=C(O)C(=O)O (stereo not drawn), the “hERG current change (%, negative = inhibition) at 10uM” value was -61.1%. For O=C(CCC1CCCC1)N[C@@H](Cc1ccc(O)cc1)C(=O)O, the “hERG current change (%, negative = inhibition) at 10uM” value was 28.8%. With CC(=O)c1ccc(NC(=O)C(C)N(C)CC(=O)Nc2cccc(F)c2)cc1 (stereo not drawn) the “hERG current change (%, negative = inhibition) at 10uM” value was -17.3%. In the case of O=C(COc1ccccc1)N1CCc2ccccc2C1, the “hERG current change (%, negative = inhibition) at 10uM” value is reported as 10%. With CCOC(=O)C1(CCc2ccccc2)CCN(C(=O)c2occc2C)CC1 the “hERG current change (%, negative = inhibition) at 10uM” value was -63.3%. For O=C(Nc1ccnn1C1CCN(CCCc2ccccc2)CC1)c1ccccc1, the “hERG current change (%, negative = inhibition) at 10uM” value was -80.8%. With C#CCOc1c(Cl)cc(/C=N/O)cc1OC the “hERG current change (%, negative = inhibition) at 10uM” value was 4.04%. With Cc1cccc(N(C)c2ncnc3onc(-c4ccc(F)cc4)c23)c1C the “hERG current change (%, negative = inhibition) at 10uM” value was -8.28%. For O=C1c2ccccc2C(=O)N1CCSc1nnc(-c2ccco2)n1Cc1ccccc1, the “hERG current change (%, negative = inhibition) at 10uM” value was -72.8%. In the case of Cc1ccc(CNC(=O)CCCNC(=O)c2ccc(Cl)cc2)n1C, the “hERG current change (%, negative = inhibition) at 10uM” value is reported as 2.05%. In the case of CCC(C)c1ccc(OCC(=O)O)cc1 (stereo not drawn), the “hERG current change (%, negative = inhibition) at 10uM” value is reported as 11.5%. O=C(CSc1cn[nH]n1)Nc1ccccc1C(F)(F)F was tested, and the “hERG current change (%, negative = inhibition) at 10uM” value was 8.13%. For Nc1ccc([N+](=O)[O-])cc1C(=O)NNC(=O)c1ccco1, the “hERG current change (%, negative = inhibition) at 10uM” value was 25.9%. Cn1c(=O)n(C)c2cc([N+](=O)[O-])c(N3CCNCC3)cc21 was tested, and the “hERG current change (%, negative = inhibition) at 10uM” value was 5.58%. With Cc1ccc2oc(/N=C(\N)NC(=O)C(C)(C)C)nc2c1 the “hERG current change (%, negative = inhibition) at 10uM” value was 4.85%. In the case of COc1ccc(-c2csc3[nH]c(=S)n(-c4ccccc4)c(=O)c23)cc1OC, the “hERG current change (%, negative = inhibition) at 10uM” value is reported as 23.8%.
